In experiment [1] the test system is Human papillomavirus type 1a protein E7 (residues 44-93). The experiment is described as follows: small molecules binding HPV E7 44-93 – biochemical, small-molecule microarray, residues 44-93, 635 nm fluorescence, primary screen (AID 1108).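 Also: E7 fragment applied at 1 µg/mL in TBST for 1 h at 4 C; score combines spot fluorescence with its signal to noise ratio.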 The following applies: fluorescence 635 nm, higher = more signal.
Experiment [2] is described as follows: hepatitis C replication reporter changes, two-sided – Huh7 cells, luciferase reporter, HCV replication inhibitor project, primary screen (AID 1109).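 Also: huh7 hepatoma cells harbouring a luciferase neomycin HCV replicon reporter; luciferase luminescence as measure of HCV replicon replication; test concentration not given here.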 To be noted: Huh7 HCV replicon luciferase reporter, 48 h; higher = more signal. For orientation: In a reporter assay the amount or activity of a reporter protein is the signal.
The target of experiment [3] is Left-right determination factor 2 (Homo sapiens) (UniProt O00292). The experiment is described as follows: small molecules binding LEFTY2 protein – biochemical, small-molecule microarray, 635 nm fluorescence scan, primary screen (AID 1110). To be noted: higher = more signal.
Sequence of Left-right determination factor 2 (Homo sapiens) (O00292 whole entry, looked up): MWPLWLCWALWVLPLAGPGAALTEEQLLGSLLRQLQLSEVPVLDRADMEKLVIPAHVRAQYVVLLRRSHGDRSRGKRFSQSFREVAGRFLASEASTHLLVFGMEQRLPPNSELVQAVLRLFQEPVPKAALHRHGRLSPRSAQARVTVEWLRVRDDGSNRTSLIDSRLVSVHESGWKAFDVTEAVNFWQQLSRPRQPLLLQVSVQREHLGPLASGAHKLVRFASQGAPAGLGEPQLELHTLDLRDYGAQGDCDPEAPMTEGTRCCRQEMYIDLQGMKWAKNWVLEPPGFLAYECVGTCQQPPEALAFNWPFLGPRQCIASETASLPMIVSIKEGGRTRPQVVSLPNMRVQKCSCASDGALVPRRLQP
The target in experiment [4] is Calmodulin-1 (Homo sapiens) (UniProt P0DP23). The experiment is described as follows: small molecules binding calmodulin-1 with EGTA – biochemical, small-molecule microarray, Cy5-labelled CALM1, profiling panel (AID 1111).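 Also: labelled calmodulin applied in Tris saline Tween buffer holding calcium plus EGTA and DTT.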 The following applies: Cy5-CALM1 binding fluorescence, higher = more signal.
Experiment [5] shares this target. The experiment is described as follows: small molecules binding Ca-loaded calmodulin-1 – biochemical, small-molecule microarray, Cy5-labelled CALM1, plus calcium, artefact control for SMM control-protein annotation, profiling panel (AID 1112).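 Also: score merges spot fluorescence with signal to noise from triplicate slides.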 To be noted: Cy5-CALM1 binding fluorescence, higher = more signal.
The nature of experiment [6]: probe aWnt5a binding to arrayed compounds – biochemical, biotinylated probe, 635/667 nm fluorescence, primary screen (AID 1113).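 Also: score merges 667 nm fluorescence intensity with signal-to-noise per printed feature.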 To be noted: small-molecule microarray, higher = more signal.
The nature of experiment [7]: probe aShh binding to arrayed compounds – biochemical, biotinylated probe, 635/667 nm fluorescence, primary screen (AID 1114).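 Also: probe is biotin-labelled aShh protein from a stem cell growth factor screen; measures binding of labelled protein to compounds printed on the slide; score merges feature fluorescence at 667 nm with signal-to-noise.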 The following applies: small-molecule microarray, higher = more signal.
A short description of experiment [8]: probe aNog binding to arrayed compounds – biochemical, biotinylated probe, 635/667 nm fluorescence, primary screen (AID 1115).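 Also: probe is biotinylated aNog protein used at 0.15 µg/mL for 1 h at 4 C; z-score combines 667 nm fluorescence of each spot with its signal to noise.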 The following applies: small-molecule microarray, higher = more signal.
Experiment [9] has as its target Torsin-1A-interacting protein 1 (Homo sapiens) (UniProt Q5JTV8). The experiment is described as follows: compound microarray binding of lysate hLAP1 – cell lysate, small-molecule microarray, COS7 lysate, 635/667 nm fluorescence, primary screen (AID 1116). To be noted: 635 nm fluorescence, higher = more signal.
In experiment [10] the target is Alpha-bungarotoxin (Bungarus multicinctus) (UniProt P60615). The experiment is described as follows: compounds binding labelled alpha-BTX control protein – biochemical, small-molecule microarray, Alexa647 label, 635/667 nm fluorescence, artefact control for SMM control protein annotation, profiling panel (AID 1117). The following applies: alpha-BTX-A647 binding fluorescence, higher = more signal.
Sequence of Alpha-bungarotoxin (Bungarus multicinctus) (P60615 whole entry, looked up): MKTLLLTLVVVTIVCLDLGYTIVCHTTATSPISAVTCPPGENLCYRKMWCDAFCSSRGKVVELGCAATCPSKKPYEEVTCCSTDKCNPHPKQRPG

Sequence of Torsin-1A-interacting protein 1 (Homo sapiens) (Q5JTV8 whole entry, looked up): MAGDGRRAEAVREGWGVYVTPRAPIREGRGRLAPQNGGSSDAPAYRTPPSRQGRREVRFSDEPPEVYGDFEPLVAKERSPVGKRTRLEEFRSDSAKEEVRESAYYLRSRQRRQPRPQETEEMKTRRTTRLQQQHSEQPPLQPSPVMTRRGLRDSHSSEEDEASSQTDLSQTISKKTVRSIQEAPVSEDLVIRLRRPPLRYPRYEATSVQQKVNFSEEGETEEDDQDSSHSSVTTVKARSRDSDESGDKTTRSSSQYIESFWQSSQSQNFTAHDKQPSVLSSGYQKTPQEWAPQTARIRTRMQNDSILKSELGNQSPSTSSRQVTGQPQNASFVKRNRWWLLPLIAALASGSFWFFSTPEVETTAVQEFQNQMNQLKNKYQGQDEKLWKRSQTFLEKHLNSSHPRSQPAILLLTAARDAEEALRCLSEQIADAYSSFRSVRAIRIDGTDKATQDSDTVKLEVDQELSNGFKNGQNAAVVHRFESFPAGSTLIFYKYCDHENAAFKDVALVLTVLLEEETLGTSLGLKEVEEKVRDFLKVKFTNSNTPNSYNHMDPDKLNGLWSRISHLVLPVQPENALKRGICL

`CCCCCCc1nc(-c2ccc(OC)nc2)c(C)c2c1[Si](C(C)C)(C(C)C)OC2`: the composite z-score was -0.329 in experiment [1]; 0.445 in experiment [3]; -0.0398 in [4]; -0.257 in experiment [5]; -0.0462 in experiment [6]; -0.154 in experiment [7]. Further, the composite z-score in experiment [8] was -0.129; in [9], -0.391; in experiment [10], -0.304. Further, the z-score in experiment [2] is -0.603.

As to `COC(=O)[C@@]1(Cc2ccccc2)[C@H]2c3cc(C(=O)N(C)C)n(Cc4ccc(Cl)c(C(F)(F)F)c4)c3C[C@H]2CN1C(=O)c1ccccc1`, the composite z-score in experiment [1] is 1.37; in experiment [3], 0.533; in [4], 1.49; in [5], 1.06; in experiment [6], 0.315; in [7], 1.24. Besides, the composite z-score in experiment [8] is 1.91; in experiment [9] it was 0.636; in [10], 0.995. Moreover, the z-score in experiment [2] was -2.61.

As for `O=C1C[C@@](C(=O)NCC(F)(F)F)(c2ccc([N+](=O)[O-])cc2)[C@@H](c2ccc(CO)cc2I)N1CC12CC3CC(CC(C3)C1)C2`, the composite z-score in experiment [1] is 1.31; in experiment [3], 0.0604; in experiment [4], 0.595; in [5], 0.149; in experiment [6], -0.0843; in experiment [7], -0.314. The composite z-score was -0.229 in experiment [8], 0.349 in experiment [9] and 1.23 in [10]. The z-score in experiment [2] was -3.3.

In the case of `CO[C@H]1O[C@H](CO)[C@@H](OC(=O)CCc2ccccc2)[C@@H]2OC(=O)[C@@H](Cc3ccc4ccccc4c3)C/C=C/C[C@H](Cc3ccc4ccccc4c3)C(=O)O[C@@H]12`, the composite z-score in [1] was 0.349; in experiment [3], -0.817; in experiment [4] it was -0.452; in experiment [5], -0.119; in [6] it was -0.202; in [7], -0.0709. Moreover, the composite z-score in experiment [8] is -0.266; in [9], -0.0222; in experiment [10], 1.33. The molecule further returned a z-score in [2] of 0.228.

Consider `CC(C)N1CC=CC23O[C@@H]4/C=C\CCCOC(=O)C4[C@H]2C(=O)N(C(C)CO)[C@@H]3C1=O` (stereo not given in full), for which the composite z-score in experiment [1] is -0.7; in experiment [3] it was -0.794; in experiment [4] it was -0.814; in experiment [5], -0.242; in experiment [6], -0.308; in [7] it was -0.167. For the same molecule, the values for the composite z-score in experiment [8], in experiment [9] and in experiment [10] were -0.356, -0.401 and -0.393, respectively. In experiment [2], this molecule came in with a z-score of 0.314.

On to `CCOC(=O)C1=CCC(c2cccn2C(=O)OC(C)(C)C)N(S(=O)(=O)c2ccc(C)cc2)C1` (stereo not given), for which the composite z-score in experiment [1] is 0.18; in experiment [3], 0.379; in [4], 0.864; in experiment [5], 0.439; in experiment [6], -0.104; in experiment [7], 0.428. Further, the composite z-score in [8] is 1.21; in experiment [9], 1.52; in [10], 2.21. Besides, the z-score in [2] is -3.94.

Take `COC(=O)C(CC#Cc1ccc2c(c1)[C@]1(C(=O)N2)[C@H](C(=O)N2CCN(c3ncccn3)CC2)[C@H]2C(=O)O[C@H](c3ccccc3)[C@H](c3ccccc3)N2[C@@H]1c1ccc(O)cc1)C(=O)OC`: the composite z-score in experiment [1] was 0.335; in [3], 0.813; in experiment [4], 2.18; in experiment [5], 1.36; in experiment [6], 0.436; in experiment [7] it was 0.87. The values for the composite z-score in experiment [8], in experiment [9] and in experiment [10] were 1.16, 2.45 and 2.29, respectively. For the same molecule, the z-score in experiment [2] is -1.66.

Consider `COc1ccc(CCNC(=O)[C@@H]2c3ccccc3C(=O)N(C(C)C)[C@H]2c2ccc(CO)cc2)cc1`, for which the composite z-score in experiment [1] was -0.943; in [3], -1.81; in [4], -0.446; in experiment [5], 0.465; in [6] it was -0.172; in experiment [7] it was -0.209. Further, the results for the composite z-score in [8], in experiment [9] and in [10] were -0.0621, 0.434 and 2.66, respectively. Besides, the z-score in experiment [2] was -1.41.

`C=C(COC)/C(=C/C[C@@H](OC(C)=O)c1cccc(OCCO)c1)c1cnc2ccccc2c1`: the composite z-score in experiment [1] was 0.848; in experiment [3] it was 0.754; in experiment [4], -0.534; in experiment [5], -0.593; in experiment [6], 0.0391; in [7] it was 0.199. In addition, the values for the composite z-score in [8], in [9] and in experiment [10] were -0.0065, 0.302 and 1.87, respectively. Moreover, the z-score in [2] is -1.73.

As to `COCCOC(=O)N1C(=O)[C@@]2(c3cc(C#CCCO)ccc31)[C@H](C(=O)N1CCN(c3ncccn3)CC1)[C@H]1C(=O)O[C@H](c3ccccc3)[C@H](c3ccccc3)N1[C@@H]2c1ccc(OCCO)cc1`, the composite z-score in experiment [1] worked out at 1.46; in [3] it was 0.6; in experiment [4] it was 1.26; in [5], 0.0318; in experiment [6] it was 0.0633; in experiment [7], 0.0469. Moreover, the composite z-score in [8] was found to be 0.234; in [9] it was 0.867; in [10] it was 1.95. The molecule also yielded a z-score in experiment [2] of -1.21.

For `CCc1cccc(NC(=O)O[C@H]2[C@H](OC(=O)Nc3ccccc3-c3ccccc3)[C@H](OC(=O)Nc3ccccc3-c3ccccc3)[C@@H](OC)O[C@@H]2CO)c1`, the composite z-score in [1] is 1.42; in experiment [3] it was 0.588; in [4] it was 1.44; in experiment [5] it was -0.301; in experiment [6], 0.179; in experiment [7] it was 0.0796. For the same molecule, the composite z-score in [8] was -0.318; in experiment [9], 1.81; in experiment [10], 1.29. Also, in experiment [2], the z-score was -1.95.

For `COC(=O)Cn1c(C(=O)N(C)C)cc2c1C[C@H]1CN(C(=O)c3ccccc3)[C@@](Cc3ccccc3)(C(=O)OC)[C@@H]21`, the composite z-score in experiment [1] is -1.8; in experiment [3] it was 0.103; in experiment [4] it was 0.371; in experiment [5] it was -0.198; in experiment [6], 0.0077; in [7], 0.253. Moreover, the results for the composite z-score in experiment [8], in experiment [9] and in [10] were -0.354, -0.878 and 0.195, respectively. Moreover, the z-score in [2] is -0.0967.

Turning to `CCCCC=C[C@@H](NC(=O)C(C)(C)C)c1ccccc1`, the composite z-score in [1] came out at 1.28; in experiment [3], 0.466; in experiment [4] it was 0.815; in [5] it was 0.113; in [6], 0.0357; in experiment [7], 0.54. Moreover, the figures for the composite z-score in experiment [8], in [9] and in experiment [10] were 0.863, -0.334 and 0.82, respectively. Further, the z-score in [2] was -3.07.

Source of the values: PubChem BioAssay.
